This passage reports Potency, outcome and activity change, negative = inhibition results from PubChem BioAssay (NCATS).

The structures appear in SMILES notation. Unmarked numbers belong to inactive results. Records with an inconclusive call do not appear. The source made the active and inactive calls. Unless noted, calls come from the whole dose curve; as a rule, active = well fitted curve in the direction sought with a large enough effect; inconclusive = small, poorly fitted or top-dose-only effect, or another doubt; inactive = no such curve, though single readings can be large; an effect the other way counts as inactive or inconclusive.

The nature of experiment [1]: NCATS anti-infectives library activity on HEK293 viability as a counter-qHTS vs the C. elegans viability qHTS (AID 1745854).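 Note: HEK293 cells exposed to compounds for 24 hr before the viability read; % is set by controls: 0 for no effect and ±100 for the full control effect.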 Summed up:
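Compound titrations (final up to 41.7 uM) were incubated with HEK293 cells for 24 hr at 37C under 5% CO2. Viable cells were quantified with CellTiter-Glo after 10 min at ambient temperature.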

The target in experiment [2] is Cytochrome P450 3A4 (Homo sapiens) (UniProt P08684). Description: qHTS Assay for Activators of Cytochrome P450 3A4 (AID 885). Note: nearly all actives have a fitted effect of over 65% in size. In a few lines:
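Luminescent readout of luciferin formed from 25 uM Luciferin-PPXE (KM level) by 20 nM CYP3A4 in 200 mM KPO4, with 60 min NADPH-driven reaction at room temperature after 10 min compound exposure. Ketoconazole (57 uM) defined 100% inhibition.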
(qHTS replaces the single test concentration by a dilution series.)

For experiment [3], the target named is Ubiquitin carboxyl-terminal hydrolase 1 (Homo sapiens) (UniProt O94782). As to the kind of experiment: Inhibitors of USP1/UAF1: Pilot qHTS (AID 504865). Note: nearly all actives have a fitted effect of over 35% in size. Note: potency is the fitted concentration of half-maximal effect. In a few lines:
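In 50mM HEPES pH 7.8 containing 0.5mM EDTA, 1mM TCEP, 0.1 mg/ml BSA and 0.01% Tween-20, 1nM USP1/UAF1 is exposed to compound for 15 min, then Ub-Rho (150nM final) is added and fluorescence is read over time.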

Experiment [4] has as its target Phospholipid hydroperoxide glutathione peroxidase GPX4 (Homo sapiens) (UniProt P36969). As to the kind of experiment: Primary qHTS Assay for Inhibitors of Recombinant Selenoprotein Glutathione Peroxidase 4 (GPX4) (AID 1845192). Note: potency is the fitted concentration of half-maximal effect; nearly all actives have a fitted effect of over 65% in size. Summed up: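 qHTS, GR-coupled: GPX4 200 nM + cpd 30 min RT → GSH 1 mM, NADPH 0.5 mM, GR 100 nM → CHP 0.5 mM start; fluor 340/450 at t0 and t15 min; no-enzyme wells as control.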

For experiment [5], the target named is Cytochrome P450 1A2 (Homo sapiens) (UniProt P05177). As to the kind of experiment: p450-cyp1a2 (AID 410; calls by dose curve; note: potency is the fitted concentration of half-maximal effect). Summed up: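 Read-out is luminescence from luciferin produced by CYP1A2 demethylation of Luciferin-ME (100uM, at Km). Detection reagent stopped the 60 min NADPH-dependent reaction; signals were normalized to 57 uM furafylline.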
Experiment [6] deals with Glucocorticoid receptor (Homo sapiens) (UniProt P04150). Description: GR-GFP Redistribution (AID 450;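 active = compounds whose dose series gives a full or clear partial fitted curve of increased nuclear translocation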; note: potency is the fitted concentration of half-maximal effect). As to conditions: U2OS GR-GFP nuclear translocation, laser cytometry, 2 h.
For experiment [7] the target is unchanged. As to the kind of experiment: GR-EFC Redistribution (AID 451; calls by dose curve; note: potency is the fitted concentration of half-maximal effect). As to conditions: CHO-K1 GR-EFC translocation, beta-gal luminescence, 2 h. In a few lines: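 CHO-K1 cells stably expressing nuclear-localized β-gal enzyme acceptor and GR fused C-terminally to the enzyme donor fragment; ligand-driven nuclear translocation restores β-gal by complementation. Compounds titrated up to 46 uM final, 2 h at 37 °C; luminescence read.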

In experiment [8] the target is Mitogen-activated protein kinase 10 (Mus musculus) (UniProt Q61831). Description: JNK3 AlphaScreen Assay (AID 530; active = well fitted curve in either direction with a large enough effect, not every such curve was filed as active;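 note: kinase came from lysate of stimulated human HepG2 cells; signal reports phosphorylation of biotinylated GST-cJun 1-79 at Ser73 with 10 µM ATP; % is set by controls: 0 for no effect and ±100 for the full control effect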). In a few lines:
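Biotinylated GST-cJun(1-79) served as substrate for JNK3 in HepG2 lysates stimulated with IL-1beta and TNF-alpha. ATP was 10 uM final, pH 7.6. Ser73 phosphorylation was quantified by AlphaScreen (680 nm excitation).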
For orientation: Bead proximity is the source of the signal in Alpha formats.

Experiment [9] concerns the target Cytochrome P450 3A4 (Homo sapiens) (UniProt P08684). Description: qHTS Assay for Inhibitors and Substrates of Cytochrome P450 3A4 (AID 884). Note: potency is the fitted concentration of half-maximal effect; nearly all actives have a fitted effect of over 50% in size. In a few lines: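 Luminescent readout of luciferin produced by CYP3A4 (20 nM) dealkylation of Luciferin-PPXE, 25 uM (its KM). NADPH-driven reaction ran 60 min at RT after 10 min compound preincubation; data scaled to 57 uM ketoconazole as 100% inhibition.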

The target of experiment [10] is Cytochrome P450 2C19 (Homo sapiens) (UniProt P33261). Description: qHTS Assay for Inhibitors and Substrates of Cytochrome P450 2C19 (AID 899). Note: potency is the fitted concentration of half-maximal effect; nearly all actives have a fitted effect of over 60% in size. In a few lines: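 In 50mM KPO4, the reaction held 5nM enzyme and KM-level (10uM) Luciferin-H EGE; it ran 60 min at 37C after NADPH regeneration and a 10 min compound preincubation. Luminescence values were scaled to 57uM ketoconazole as complete inhibition.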

Experiment [11] can be described thus: AP1 Signaling Pathway (AID 357; active = well fitted curve in either direction with a large enough effect, not every such curve was filed as active;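 note: ME-180 reporter cells stimulated with EGF at its EC50 level; % is set by controls: 0 for no effect and ±100 for the full control effect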). Conditions: ME-180 (cervical carcinoma) AP-1-bla reporter, EGF-induced, beta-lactamase ratio, 5 h; at 7.69 µM (top of the series) unless noted. In a few lines: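 In this screen, ME-180 cells in Opti-MEM with 0.5% dialyzed FBS received EC50 EGF and compound titrations for 5 h. AP-1 reporter beta-lactamase was detected via CCF4 ratio, giving AC50 for positive and negative modulators.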

Experiment [12] is described as follows: NFAT Signaling Pathway (AID 444; active = well fitted curve in either direction with a large enough effect, not every such curve was filed as active;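 note: carbachol stimulus at about its EC50 of 1 µM final; % is set by controls: 0 for no effect and ±100 for the full control effect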). As to conditions: Jurkat NFAT-bla M1, carbachol, beta-lactamase ratio, 5 h; at 7.69 µM (top of the series) unless noted. Summed up: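 Jurkat cells carrying an NFAT-driven β-lactamase reporter and co-transfected muscarinic M1 receptor were treated with compound plus carbachol (1 uM final, an EC50 level) for 5 h at 37 °C. CCF4 loading followed for 1 h at RT; 460/530 nm ratio gave %activity.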

Experiment [13] is described as follows: Stat Signaling Pathway (AID 446; active = well fitted curve in either direction with a large enough effect, not every such curve was filed as active). In a few lines: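 FRET read-out (405 nm excitation, 460/530 nm emission) of a beta-lactamase reporter under a STAT-inducible element in ME-180 cervical carcinoma cells. Cells with compound receive 40 pM IL-6 for 5 h. Values are normalised to AC90 stimulation and AC90 JAK-inhibitor controls.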
Experiment [14] has as its target Dual specificity protein kinase CLK4 (Homo sapiens) (UniProt Q9HAZ1). As to the kind of experiment: qHTS Assay for Inhibitors of CDC-like Kinase 4 (Kinase-Glo Assay) (AID 1770). Note: nearly all actives have a fitted effect of over 65% in size. Note: potency is the fitted concentration of half-maximal effect. In a few lines: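 Substrate mix (RS peptide 100 uM, ATP 1 uM) dispensed, compound pinned in, then Clk4 added to 25 nM final. Incubated 4.5 h at RT; Kinase-Glo reagent added, luminescence read after 5 min.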

Experiment [15] has the same target. Description: qHTS Assay for Inhibitors of CDC-like Kinase 4 (ADP-Glo Assay) (AID 1771). Note: nearly all actives have a fitted effect of over 70% in size. Note: potency is the fitted concentration of half-maximal effect. Summed up:
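In this ADP-Glo format, 1 uM ATP and 100 uM RS peptide served as substrates for 25 nM Clk4 in Mg2+/EGTA/DTT/Triton buffer; reactions ran 1 hr at room temperature before luminescent ADP quantification.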

The target is the same in experiment [16]. As to the kind of experiment: qHTS Assay for Inhibitors of CDC-like Kinase 4 (ADP-FP Assay) (AID 1795). Note: nearly all actives have a fitted effect of over 60% in size. Note: potency is the fitted concentration of half-maximal effect. In a few lines:
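Clk4 6.25 nM; RS peptide 100 uM; ATP 1 uM; 25 mM Tris pH 7.5, 10 mM MgCl2; 1 h reaction. ADP detected via antibody/orange tracer FP displacement; TG003 positive control.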

Experiment [17] concerns the target Lysosomal acid glucosylceramidase (Homo sapiens) (UniProt P04062). Description: Glucocerebrosidase-p2 (AID 348; in the data active = potency below about 10 µM; note: potency is the fitted concentration of half-maximal effect). As to conditions: purified GBA, blue fluorogenic substrate, 40 min. Summed up: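 Normal human glucocerebrosidase (0.2 nM) with blue fluorogenic substrate (80 uM final) in citrate/phosphate pH 5.9 with 10mM sodium taurocholate, 0.01% tween-20; 40 min RT, NaOH/glycine stop; fluorescence Ex 365/Em 440; AC50 from a titration from 0.6 nM upwards.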

Experiment [18] concerns the target 3',5'-cyclic-AMP phosphodiesterase 4B (Homo sapiens) (UniProt Q07343). As to the kind of experiment: qHTS Assay for Inhibitors of PDE-IV (AID 607; active = well fitted activation curve with a large enough effect in the main read-out, with a control signal flat, not every such curve was filed as active; note: % of control where 0% means no effect). In a few lines: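 Cell-based read-out of cAMP via a modified cyclic nucleotide-gated channel and membrane potential dye (535/590 nm) in HEK293 cells expressing PDE4 endogenously. Compounds tested up to 22.9 uM final; 100 uM RO 20-1724 reference.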

Sequence of Glucocorticoid receptor (Homo sapiens) (P04150 whole entry, looked up, the tested form may be a part): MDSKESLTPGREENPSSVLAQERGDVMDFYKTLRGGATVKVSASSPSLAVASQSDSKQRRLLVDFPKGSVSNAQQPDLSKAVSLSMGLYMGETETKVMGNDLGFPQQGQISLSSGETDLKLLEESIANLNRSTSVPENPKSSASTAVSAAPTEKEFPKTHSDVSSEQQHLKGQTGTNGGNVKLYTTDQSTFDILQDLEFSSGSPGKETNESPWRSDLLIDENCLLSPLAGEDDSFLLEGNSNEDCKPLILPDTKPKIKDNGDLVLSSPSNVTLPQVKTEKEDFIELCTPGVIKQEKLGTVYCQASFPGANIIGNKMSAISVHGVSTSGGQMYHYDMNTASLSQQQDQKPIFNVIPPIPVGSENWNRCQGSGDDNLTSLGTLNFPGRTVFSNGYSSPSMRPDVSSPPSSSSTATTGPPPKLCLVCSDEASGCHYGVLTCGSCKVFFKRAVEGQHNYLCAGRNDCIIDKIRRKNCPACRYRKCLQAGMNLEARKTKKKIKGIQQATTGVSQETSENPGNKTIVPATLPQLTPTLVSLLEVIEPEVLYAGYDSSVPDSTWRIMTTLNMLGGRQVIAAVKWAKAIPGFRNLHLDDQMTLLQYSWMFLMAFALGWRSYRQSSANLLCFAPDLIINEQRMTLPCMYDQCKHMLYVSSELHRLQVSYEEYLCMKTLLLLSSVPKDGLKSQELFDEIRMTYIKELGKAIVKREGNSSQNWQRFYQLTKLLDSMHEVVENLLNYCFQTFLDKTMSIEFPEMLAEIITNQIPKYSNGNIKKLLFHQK
Sequence of Dual specificity protein kinase CLK4 (Homo sapiens) (Q9HAZ1 whole entry, looked up): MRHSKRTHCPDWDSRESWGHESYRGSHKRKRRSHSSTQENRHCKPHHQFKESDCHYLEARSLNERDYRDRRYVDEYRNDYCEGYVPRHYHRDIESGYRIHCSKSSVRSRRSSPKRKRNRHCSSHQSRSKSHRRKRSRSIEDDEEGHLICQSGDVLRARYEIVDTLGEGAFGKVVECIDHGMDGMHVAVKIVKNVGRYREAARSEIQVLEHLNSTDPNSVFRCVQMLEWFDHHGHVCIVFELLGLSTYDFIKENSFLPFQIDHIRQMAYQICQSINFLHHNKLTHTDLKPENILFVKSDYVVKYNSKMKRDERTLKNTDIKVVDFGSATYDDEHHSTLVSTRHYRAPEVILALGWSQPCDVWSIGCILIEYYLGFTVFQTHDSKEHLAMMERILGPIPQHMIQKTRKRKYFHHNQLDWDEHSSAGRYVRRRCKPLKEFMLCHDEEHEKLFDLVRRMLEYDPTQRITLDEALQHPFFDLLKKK
Sequence of Lysosomal acid glucosylceramidase (Homo sapiens) (P04062 whole entry, looked up): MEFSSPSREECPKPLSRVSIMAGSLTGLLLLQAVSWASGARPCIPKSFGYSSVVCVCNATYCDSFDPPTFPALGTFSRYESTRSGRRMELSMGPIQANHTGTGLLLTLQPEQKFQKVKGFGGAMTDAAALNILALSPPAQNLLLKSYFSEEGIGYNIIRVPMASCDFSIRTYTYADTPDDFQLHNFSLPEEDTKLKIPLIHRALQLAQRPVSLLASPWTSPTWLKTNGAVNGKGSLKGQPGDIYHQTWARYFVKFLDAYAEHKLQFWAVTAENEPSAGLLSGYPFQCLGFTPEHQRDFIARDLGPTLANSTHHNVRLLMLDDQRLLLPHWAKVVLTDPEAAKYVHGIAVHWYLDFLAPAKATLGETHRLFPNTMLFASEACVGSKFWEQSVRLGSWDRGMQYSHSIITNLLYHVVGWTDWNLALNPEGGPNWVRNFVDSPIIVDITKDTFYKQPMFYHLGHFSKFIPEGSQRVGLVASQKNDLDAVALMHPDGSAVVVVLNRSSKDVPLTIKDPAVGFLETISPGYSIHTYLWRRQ
Sequence of Ubiquitin carboxyl-terminal hydrolase 1 (Homo sapiens) (O94782 whole entry, looked up): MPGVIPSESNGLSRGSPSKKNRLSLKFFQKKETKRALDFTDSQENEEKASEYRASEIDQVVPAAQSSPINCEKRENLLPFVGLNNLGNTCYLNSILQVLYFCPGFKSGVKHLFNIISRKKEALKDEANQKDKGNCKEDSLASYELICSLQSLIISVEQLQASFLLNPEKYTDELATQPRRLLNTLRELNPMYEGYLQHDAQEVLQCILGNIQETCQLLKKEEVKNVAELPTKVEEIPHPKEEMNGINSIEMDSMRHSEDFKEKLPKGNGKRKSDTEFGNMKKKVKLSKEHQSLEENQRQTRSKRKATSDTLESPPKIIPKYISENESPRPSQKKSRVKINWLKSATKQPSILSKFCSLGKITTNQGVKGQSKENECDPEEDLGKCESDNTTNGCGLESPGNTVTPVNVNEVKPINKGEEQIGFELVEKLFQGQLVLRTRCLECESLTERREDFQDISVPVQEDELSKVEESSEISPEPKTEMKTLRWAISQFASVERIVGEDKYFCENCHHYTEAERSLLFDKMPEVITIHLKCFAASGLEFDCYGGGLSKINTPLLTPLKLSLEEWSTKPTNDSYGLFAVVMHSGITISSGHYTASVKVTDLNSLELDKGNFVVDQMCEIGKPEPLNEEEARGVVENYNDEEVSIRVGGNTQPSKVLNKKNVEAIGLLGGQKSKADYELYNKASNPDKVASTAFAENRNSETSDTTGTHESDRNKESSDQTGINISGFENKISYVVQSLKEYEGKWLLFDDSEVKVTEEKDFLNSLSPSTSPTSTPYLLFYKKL
Sequence of Cytochrome P450 1A2 (Homo sapiens) (P05177 whole entry, looked up): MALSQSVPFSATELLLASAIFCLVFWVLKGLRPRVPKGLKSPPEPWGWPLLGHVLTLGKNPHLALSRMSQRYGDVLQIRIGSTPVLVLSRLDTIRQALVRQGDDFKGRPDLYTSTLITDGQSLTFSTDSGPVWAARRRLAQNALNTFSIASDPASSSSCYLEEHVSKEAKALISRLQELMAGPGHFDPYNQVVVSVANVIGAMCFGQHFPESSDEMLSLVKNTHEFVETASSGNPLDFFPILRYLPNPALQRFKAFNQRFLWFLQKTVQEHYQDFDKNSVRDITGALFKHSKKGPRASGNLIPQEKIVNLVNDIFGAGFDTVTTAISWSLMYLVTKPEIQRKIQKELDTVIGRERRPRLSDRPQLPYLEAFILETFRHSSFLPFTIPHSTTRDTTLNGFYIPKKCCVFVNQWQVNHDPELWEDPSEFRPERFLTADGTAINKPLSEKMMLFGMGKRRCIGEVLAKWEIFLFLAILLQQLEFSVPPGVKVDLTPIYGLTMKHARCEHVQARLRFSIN
Sequence of 3',5'-cyclic-AMP phosphodiesterase 4B (Homo sapiens) (Q07343 whole entry, looked up): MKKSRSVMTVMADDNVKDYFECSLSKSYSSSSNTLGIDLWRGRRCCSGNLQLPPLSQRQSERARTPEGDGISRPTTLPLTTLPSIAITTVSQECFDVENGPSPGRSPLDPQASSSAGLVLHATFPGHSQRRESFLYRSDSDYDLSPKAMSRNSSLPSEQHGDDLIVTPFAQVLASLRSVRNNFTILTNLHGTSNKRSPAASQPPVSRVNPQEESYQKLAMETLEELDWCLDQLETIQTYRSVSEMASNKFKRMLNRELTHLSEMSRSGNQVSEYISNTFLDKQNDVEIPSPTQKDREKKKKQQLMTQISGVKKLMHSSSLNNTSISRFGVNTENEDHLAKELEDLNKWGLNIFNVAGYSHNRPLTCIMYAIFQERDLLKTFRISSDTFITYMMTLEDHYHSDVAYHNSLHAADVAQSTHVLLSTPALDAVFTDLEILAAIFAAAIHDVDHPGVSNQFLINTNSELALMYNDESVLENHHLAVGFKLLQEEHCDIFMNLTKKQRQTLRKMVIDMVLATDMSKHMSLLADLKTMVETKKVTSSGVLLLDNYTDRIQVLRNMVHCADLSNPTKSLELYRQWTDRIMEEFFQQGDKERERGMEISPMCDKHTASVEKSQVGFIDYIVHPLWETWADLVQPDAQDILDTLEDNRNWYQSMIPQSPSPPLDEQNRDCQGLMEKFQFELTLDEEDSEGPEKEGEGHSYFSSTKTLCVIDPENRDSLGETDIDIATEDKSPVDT
Sequence of Cytochrome P450 2C19 (Homo sapiens) (P33261 whole entry, looked up): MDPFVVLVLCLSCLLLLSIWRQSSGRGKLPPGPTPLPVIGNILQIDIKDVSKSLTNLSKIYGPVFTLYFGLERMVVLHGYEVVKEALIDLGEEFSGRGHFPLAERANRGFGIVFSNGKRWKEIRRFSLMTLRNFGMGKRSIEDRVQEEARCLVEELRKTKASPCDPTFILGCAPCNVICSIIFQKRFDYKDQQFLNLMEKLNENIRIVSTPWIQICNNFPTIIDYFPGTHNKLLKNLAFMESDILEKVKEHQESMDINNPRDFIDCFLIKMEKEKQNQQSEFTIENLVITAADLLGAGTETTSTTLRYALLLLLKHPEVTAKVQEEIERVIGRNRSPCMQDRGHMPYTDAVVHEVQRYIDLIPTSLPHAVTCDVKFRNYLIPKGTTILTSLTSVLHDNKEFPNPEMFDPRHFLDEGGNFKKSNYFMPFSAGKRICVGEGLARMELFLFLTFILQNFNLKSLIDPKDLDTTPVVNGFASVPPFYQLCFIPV
Sequence of Cytochrome P450 3A4 (Homo sapiens) (P08684 whole entry, looked up): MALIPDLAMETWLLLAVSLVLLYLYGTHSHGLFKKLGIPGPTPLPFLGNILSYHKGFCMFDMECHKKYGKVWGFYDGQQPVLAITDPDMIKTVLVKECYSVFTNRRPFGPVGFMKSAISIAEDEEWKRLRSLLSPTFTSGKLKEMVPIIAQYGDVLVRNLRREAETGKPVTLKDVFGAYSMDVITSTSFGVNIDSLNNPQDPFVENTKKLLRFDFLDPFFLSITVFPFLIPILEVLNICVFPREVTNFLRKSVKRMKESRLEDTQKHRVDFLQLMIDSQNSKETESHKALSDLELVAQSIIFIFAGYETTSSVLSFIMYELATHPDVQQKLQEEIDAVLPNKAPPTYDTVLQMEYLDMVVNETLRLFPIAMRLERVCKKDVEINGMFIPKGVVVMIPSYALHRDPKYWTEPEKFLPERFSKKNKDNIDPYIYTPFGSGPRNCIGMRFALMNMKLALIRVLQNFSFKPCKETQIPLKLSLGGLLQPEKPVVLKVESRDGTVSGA
Sequence of Phospholipid hydroperoxide glutathione peroxidase GPX4 (Homo sapiens) (P36969 whole entry, looked up): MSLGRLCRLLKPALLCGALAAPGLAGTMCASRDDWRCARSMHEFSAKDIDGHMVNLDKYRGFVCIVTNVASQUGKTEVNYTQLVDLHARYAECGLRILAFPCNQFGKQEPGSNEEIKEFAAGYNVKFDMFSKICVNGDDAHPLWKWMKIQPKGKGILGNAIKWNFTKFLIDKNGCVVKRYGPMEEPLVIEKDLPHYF

Turning to `O=C(/C=C/c1ccc(O)c(O)c1)O[C@H]1[C@H](O)C[C@](O)(C(=O)O)C[C@H]1OC(=O)/C=C/c1ccc(O)c(O)c1`, the Potency result in experiment [1] is “inactive”.
For the compound `O=C(O)c1cc(O)c2c(c1)[C@H]([C@H]1c3cc(C(=O)O)cc(O)c3C(=O)c3c(O[C@@H]4OC(CO)C(O)C(O)C4O)cccc31)c1cccc(O[C@@H]3OC(CO)C(O)C(O)C3O)c1C2=O` (some centres not stated), the compound was called inactive in [2]. Besides, the Potency in experiment [3] is 10 µM (active). For the same compound, the Potency entry in experiment [1] is “inactive”.
On to `COC(=O)N[C@H](C(=O)N1CC2(CC2)C[C@H]1c1ncc(-c2ccc3c(c2)C(F)(F)c2cc(-c4ccc5nc([C@@H]6[C@H]7CC[C@H](C7)N6C(=O)[C@@H](NC(=O)OC)C(C)C)[nH]c5c4)ccc2-3)[nH]1)C(C)C`, for which the Potency entry in [1] was “inactive”. Also, in [4], the Potency is 3.55 µM (active).
Turning to `O=c1ccc2cc3ccoc3cc2o1`, the Potency in experiment [5] is 0.0316 µM (active); in experiment [6], above 46 µM; in [7], above 46 µM; in experiment [9] it was 31.6 µM (active); in experiment [10] it was 3.98 µM (active). Moreover, the Potency result in [8] and in experiment [1] was “inactive” in each case.
As to `CCNc1ncc2ncc(=O)n(Cc3cccc(OC)c3)c2n1`, the activity change, negative = inhibition in [11] was -7.38%; in experiment [12], 8.9%. Further, the compound was classed as inactive in [13]. Further, the Potency in experiment [6] is above 9.22 µM; in [7] it was above 46 µM; in experiment [10] it was 2 µM (active); in [14], 3.16 µM (active); in experiment [15], 3.16 µM (active); in [16], 11.2 µM (active). Also, the Potency entry in experiment [8] and in experiment [3] was “inactive” in each case.
As for `Cc1nc2cnc(Oc3cccc(Cl)c3)nc2n(Cc2ccc(F)cc2)c1=O`, the Potency in [17] was above 11.4 µM; in experiment [6], above 9.22 µM; in [7] it was above 46 µM. For the same compound, the activity change, negative = inhibition in experiment [12] was -21.7%. In addition, in experiment [13], the compound was called inactive. For the same compound, the Potency entry in experiment [8], in experiment [18], in [14], in [15], in experiment [16] and in experiment [3] was “inactive” in each case.
As to `CN1CCN(c2ncc3nc(CCc4ccccc4)c(=O)n(CCc4ccccc4)c3n2)CC1`, the Potency is above 11.4 µM in experiment [17], above 9.22 µM in [6] and above 46 µM in experiment [7]. In addition, the results for the activity change, negative = inhibition in experiment [11] and in experiment [12] were -6.08% and -18.1%, respectively. In addition, the Potency entry in experiment [8], in [14], in experiment [15], in experiment [16] and in experiment [3] was “inactive” throughout.
On to `O=c1c(CCc2ccccc2)nc2cnc(N3CCNCC3)nc2n1-c1ccccc1`, for which the Potency was above 11.4 µM in experiment [17], 15.8 µM (active) in experiment [5], above 9.22 µM in experiment [6] and above 46 µM in experiment [7]. For the same compound, the activity change, negative = inhibition was -11.6% in experiment [11] and 6.64% in experiment [12]. In addition, the compound was classed as inactive in experiment [13]. Besides, the Potency entry in [18], in [14], in experiment [15], in experiment [16] and in [3] was “inactive” each time.
